Rows were chosen to be rich in hits. Some 6.9% of all compounds tested hit in one or more screens of this group.
GRIN3A LBD mod – modulators (binders) of human NR3A ligand-binding domain; NR3A LBD differential scanning fluorimetry, Tm shift; 0% = protein alone, 100% = glycine-bound protein; Tm shift relative to glycine control, % at 25 µM; 340,000 tested, 2.5% active;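 active = melting temperature shift of at least 10% of the positive control shift, at one fixed dose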
CSC inhib – blocks cancer stem cells; cancer stem cell-like cells viability, luminescence; inhibition, % at 7.5 µM; 300,000 tested, 1.1% active; AID 2717; in the data active = inhibition above about 75%; tested in HMLE shEcad cells
Beta apoptosis – beta cell apoptosis inhibition. INS-1E cytokine-induced death, ATP luminescence, 48 h; percent of positive-control rescue, neutral wells zero. protection from apoptosis, % (concentration not given with the values). 300,000 tested, 0.8% active. AID 435005;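 active = Every replicate reaches about 75%, or at least half do and their mean reaches it too, limit read from the data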;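 also: 0% = cytokine-treated negative control wells and 100% = positive control rescue; higher means more ATP so stronger rescue from cytokine killing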
SKKanGAS inh – blocks kanamycin growth of S. pyogenes SKKanGAS strain. BacTiter-Glo, 6 h. inhibition, % at 7.5 µM. 300,000 tested, 1.3% active;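 active = mean replicate score, as percent of positive control median, at least 50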;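 also: strain carries kanamycin resistance gene driven by streptokinase promoter and grows in 40 µg/ml kanamycin; loss of luminescence reflects streptokinase promoter inhibition or plain growth inhibition; 0% = median of DMSO wells and 100% = positive control at its reference dose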
Mdm2 MdmX PPI – inhibitors of human Mdm2/MdmX interaction | O15151+Q00987 | SaOS-2 split-luciferase Mdm2/MdmX complementation, luminescence | inhibition, % at 8 µM | 330,000 tested, 3% active | AID 485346;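 active = inhibition of at least 50% at 8 µM in the primary screen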
Target sequence (O15151 whole entry, looked up): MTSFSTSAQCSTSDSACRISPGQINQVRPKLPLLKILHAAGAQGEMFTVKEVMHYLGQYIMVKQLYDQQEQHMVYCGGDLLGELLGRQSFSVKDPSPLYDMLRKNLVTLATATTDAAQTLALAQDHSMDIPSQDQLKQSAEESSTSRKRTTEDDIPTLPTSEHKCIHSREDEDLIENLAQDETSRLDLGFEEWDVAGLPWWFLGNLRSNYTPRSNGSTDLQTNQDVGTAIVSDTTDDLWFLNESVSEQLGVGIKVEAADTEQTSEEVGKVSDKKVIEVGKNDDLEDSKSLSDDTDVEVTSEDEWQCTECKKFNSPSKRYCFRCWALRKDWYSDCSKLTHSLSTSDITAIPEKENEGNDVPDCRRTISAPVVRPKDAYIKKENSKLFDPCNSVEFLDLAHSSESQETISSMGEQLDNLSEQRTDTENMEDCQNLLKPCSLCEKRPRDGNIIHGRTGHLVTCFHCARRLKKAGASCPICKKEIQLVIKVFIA
Target sequence (Q00987 whole entry, looked up): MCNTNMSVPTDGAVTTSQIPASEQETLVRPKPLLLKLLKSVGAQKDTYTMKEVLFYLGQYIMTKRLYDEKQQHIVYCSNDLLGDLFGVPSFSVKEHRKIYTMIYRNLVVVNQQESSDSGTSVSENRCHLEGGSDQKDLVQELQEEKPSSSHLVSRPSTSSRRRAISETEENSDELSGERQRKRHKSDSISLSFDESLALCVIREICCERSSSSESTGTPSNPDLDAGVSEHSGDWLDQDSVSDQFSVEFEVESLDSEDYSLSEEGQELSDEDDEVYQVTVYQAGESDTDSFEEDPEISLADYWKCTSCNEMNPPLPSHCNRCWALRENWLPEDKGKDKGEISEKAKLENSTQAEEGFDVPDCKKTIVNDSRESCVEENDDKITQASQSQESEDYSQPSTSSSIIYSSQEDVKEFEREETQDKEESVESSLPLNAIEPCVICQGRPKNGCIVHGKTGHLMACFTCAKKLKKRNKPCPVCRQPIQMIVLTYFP
MPTP inh – permeability transition pore inhibition; AID 602449; isolated mouse mitochondria, Ca2+ swelling absorbance, 30 min; 360,000 tested, 1.4% active; inhibition, % at 10 µM;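 active = inhibition of 50% or more, scaled per plate between neutral and stimulator controls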;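 also: 0% = DMSO wells given calcium and 100% = 1 mM EGTA wells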
Active calls of the source: *; nt = no result given.

SMILES	GRIN3A LBD mod	CSC inhib	Beta apoptosis	SKKanGAS inh	Mdm2 MdmX PPI	MPTP inh
CC(C)C(=O)NNC(=O)CSc1nc(C2CCCCC2)nc2ccccc12	-11	4	-6	-1	20	-2
C=CCOc1ccc(/C=C/C(=O)OCC(=O)NCCCc2ccccc2)cc1	15*	-2	4	10	21	-1
CC(=O)N/C(=C/c1ccc(OS(=O)(=O)c2ccc(C)cc2)cc1)C(=O)Nc1ccc(C(=O)O)cc1	-2	0	-2	-9	13	0
O=C(COC(=O)CCc1nc2ccccc2c(=O)[nH]1)NC(=O)NC1CCCC1	12*	-3	-12	0	17	0
O=C1CC(c2cccnc2)c2cc3c(cc2N1)OCO3 (centres undefined)	-1	-15	-1	2	-22	-1
C=CCNC(=O)c1cc2cc(Cl)ccc2nc1N	nt	nt	nt	nt	nt	0
O=C(Cc1ccccc1)Nc1nc(-c2cccc([N+](=O)[O-])c2)cs1	-3	2	0	2	10	2
C[C@H](NC(=O)c1nc[nH]c1C(=O)N[C@@H](Cc1ccccc1)C(=O)OC(C)(C)C)C(=O)OCc1ccccc1	-12	-6	-10	23	7	-2
CC1(C(=O)O)CCC(C(=O)Nc2ccc(F)cc2)C1(C)C (centres undefined)	4	-17	nt	2	16	-1
O=C1NC[C@H](CC2CCCCC2)N(CCc2cccc3ccccc23)C1=O	nt	nt	nt	nt	nt	0
CC1CCCN(C(=O)c2ccc3ncsc3c2)C1 (centres undefined)	0	nt	nt	nt	-28	0
COc1ccc(Sc2ccc(NC(=O)c3ccccc3Cl)cc2C#N)cc1	2	68	nt	52*	47	4
O=C(NC(=S)Nc1nc(-c2ccc(Cl)cc2)cs1)c1cccs1	-8	14	3	-4	32	2
Cc1cc(Cl)ccc1OCCCC(=O)N/N=C/c1cccc([N+](=O)[O-])c1	19*	19	nt	9	9	5
O=c1cc(CO)oc2ccccc12	-4	-11	2	nt	6	-2
O=C(Nc1ccc2c(c1)OCO2)N1CCN(c2ccccc2Cl)CC1	27*	0	4	0	-27	-1
Cc1ccc2nc(-c3cccc(N)c3)[nH]c2c1	-5	-12	23	15	-83	-1
COc1ccc(C(=O)CC(=O)C(=O)Nc2cc(Cl)c(OC)cc2OC)cc1	-1	-2	6	9	-6	1
O=C(NC(Cc1ccccc1)C(=O)O)/C(=C/c1ccccc1)NC(=O)c1ccccc1 (centres undefined)	14*	11	0	4	4	2
CC(=O)Nc1ccc(OC(=O)c2cc([N+](=O)[O-])ccc2Cl)cc1	2	5	-1	0	5	-2
CCCCOc1ccc(/C=N/NC(=O)c2csc(C)c2C)cc1	28*	-17	0	10	35	-11
COc1ccccc1N1CCN(C(=O)c2cccc(S(=O)(=O)N3CCCCCC3)c2)CC1	2	nt	nt	nt	21	-1
c1ccc2c(-c3nnc4n3CCCCC4)cc(-c3ccncc3)nc2c1	0	-5	nt	6	11	-2
O=C(c1cccs1)N1CCC(c2nc3c(nnn3Cc3ccccc3Cl)c(=O)[nH]2)CC1	1	-5	nt	52*	31	-2
COc1ccc(C(=O)CNc2ccccc2Br)cc1	17*	1	-2	-2	-3	-1
SMILES	GRIN3A LBD mod	CSC inhib	Beta apoptosis	SKKanGAS inh	Mdm2 MdmX PPI	MPTP inh
O=C(NNC(=O)c1ccccc1-c1ccccc1C(=O)O)c1ccccc1	1	-9	3	-5	17	0
CC(Nc1nc2ncn(Cc3ccccc3)c2c(=O)[nH]1)C(=O)O (centres undefined)	15*	-14	-1	-1	4	-1
Cc1cc(Cl)ccc1OCC(=O)NCCC(=O)O	2	-1	-1	-7	-1	0
COc1ccc(-n2c(N)c(C(=O)Nc3c(C)n(C)n(-c4ccccc4)c3=O)c3nc4ccccc4nc32)cc1	0	8	5	15	33	4
COc1cccc(NC(=O)Nc2cccc(C(=O)O)c2)c1	4	-9	-2	7	42	-2
COC(=O)c1sccc1-c1ccc(C(=O)Nc2cccc(Cl)c2)o1	24*	4	-2	-5	-42	32
Cc1ccc(S(=O)(=O)N2CCOC2CNC(=O)C(=O)NCc2ccc(Cl)cc2)cc1 (centres undefined)	13*	11	4	22	21	-1
COc1ccc(C(=O)Nn2c(SCC(=O)NC3CCCCC3)nc3ccccc3c2=O)cc1	1	18	nt	6	18	-8
Cc1ccc(NC(=O)c2nc[nH]c2C(=O)NC2CCN(C(=O)OC(C)(C)C)CC2)cc1	23*	nt	-1	nt	34	0
CC(C)(C)C1c2[nH]c3ccccc3c2CCN1CCCn1cccn1 (centres undefined)	0	1	-6	4	11	0
Clc1ccccc1Cc1noc(CN2CCN(Cc3ccccn3)CC2)n1	-1	-14	-5	4	-14	-1
COC(=O)CCC1(C(N)=O)CCC(=O)c2ccccc21 (centres undefined)	13*	nt	nt	nt	nt	0
Cc1csc(Nc2ccccc2C(F)(F)F)n1	-4	-4	-6	9	7	0
Cc1sc2ncnc(N/N=C/c3cccc(O)c3)c2c1C	13*	-6	-3	-3	-12	4
Cc1ccc(S(=O)(=O)/N=C2/C=C(Sc3ncn[nH]3)C(=O)c3ccccc32)c(C)c1	nt	103*	129*	nt	nt	nt
CCCOc1ccc(/C(O)=C2/C(=O)C(=O)N(c3ccccn3)C2c2ccc(OC)cc2)cc1C (centres undefined)	nt	5	-3	50*	-13	0
NS(=O)(=O)c1ccc(N=Nc2ccc(=O)[nH]c2O)cc1	-2	12	4	2	nt	1
COc1cc(/C=N/O)ccc1Oc1ccc([N+](=O)[O-])cc1[N+](=O)[O-]	-16	10	-2	0	22	2
CC(=O)OCC1=C(C(=O)O)N2C(=O)C(NC(=O)C(C)Cn3cc(Cl)cn3)C2SC1 (centres undefined)	0	-9	-7	115*	26	-3
O=C(OCC(=O)N1CCN(C(=O)c2ccco2)CC1)c1cc(-c2cccc(Br)c2)nc2ccccc12	2	5	1	53*	8	4
O=C(CN1C(=O)c2ccccc2C1=O)Nc1ccc(Cl)cn1	-1	nt	-11	4	-13	-2
CCc1ccc(-c2cc(C(=O)NN3CCOCC3)c3ccccc3n2)cc1	11*	3	6	2	-21	-6
N#CCCN(C(=O)Nc1ccccc1)C1CCCCC1	-1	nt	nt	nt	nt	0
COc1ccc(NC(=O)Nc2cc(C(=O)O)ccc2N2CC3CC(C2)c2cccc(=O)n2C3)c(OC)c1 (centres undefined)	-2	1	-1	1	4	0
N#CCC(=O)Nc1ccc(C(=O)OC(C(=O)Nc2ccc([N+](=O)[O-])cc2Br)c2ccccc2)cc1 (centres undefined)	12*	nt	nt	nt	nt	4
Oc1c(CN2CCN(c3ccccc3)CC2)cc(Br)c2cccnc12	-1	114*	98*	90*	nt	0

High-throughput results deposited in PubChem by several laboratories.
